Most compounds without a hit are left out; they make up all but 0.86% or so of the library.
TAR Tat displ: HIV-1 TAR-Tat binding disruption; HIV-1 TAR RNA, Tat peptide displacement FRET; active compounds read high; AID 1259389; actives 0.6% (n = 100,000); z-score (no concentration beside the values); active = z-score of 3 or more in at least 2 runs
CDC25B CDK2 inh: human CDC25B-CDK2/CyclinA binding inhibition; HTRF CDC25B-CDK2/CyclinA binding, anti-His/anti-Flag; active compounds read high; AID 1259370; P30305+P24941; actives 0.72% (n = 94,000); z-score (test concentration not listed); in the data active = z-score above about 3.2
An asterisk follows results filed as active; x = no result given; ! = a repeat was not active.

SMILES	TAR Tat displ	CDC25B CDK2 inh
COCCNS(=O)(=O)c1c[nH]c(C(=O)OC)c1	2.4	x
O=C(Cn1cc(SCC(=O)N2CCc3ccccc32)c2ccccc21)N1CCOCC1	1.8	x
CCOC(=O)CN1CSC2=C(C#N)C(c3ccc(F)cc3)CC(=O)N2C1 (stereo not given)	2.3	-0.34
NS(=O)(=O)c1ccc(Nc2cc(-c3ccco3)cs2)cc1	x	17*
N#CC1=C2SCC(O)(c3ccccc3)N2C(=O)CC1c1cccs1 (stereo not given)	x	-2.3
O=C(Cn1cnc2nc3c(cc2c1=O)CCCC3)NCc1ccc2c(c1)OCO2	1.3	x
Cc1ccc(C2CC(=O)N3CN(c4ccc(N(C)C)cc4)CSC3=C2C#N)cc1 (stereo not given)	-1.1	6.7*
Oc1cc2c(cc1O)C1c3ccc(O)c(O)c3OCC1(O)C2 (stereo not given)	29*	x
CC1CCC(NS(=O)(=O)c2ccc3c(c2)C(C(C)C)C(=O)N3)CC1 (stereo not given)	0.36	x
CCC1CN(C(=O)NC2CCCC2)c2ccccc2O1 (stereo not given)	2.4	x
COc1cc(-c2coc3cc(OCc4ccccc4)c(OC)c(O)c3c2=O)cc(OCc2ccccc2)c1OC	26*	x
COC(=O)c1ccc2c(c1)C1C=CCC1[C@@H](c1ccc(C(=O)O)cc1)N2 (stereo not given in full)	7.4*	-1.2
CC(=O)Nc1ccc(S(=O)(=O)Nc2cccc(C(=O)Nc3ccccc3C(=O)O)c2)cc1	x	-2.6
COC(=O)c1ccc(Nc2nncc(=O)[nH]2)cc1	0.52	6.3*
CC1(C)C(=O)N(CC(=O)Nc2nccs2)c2ccc(S(=O)(=O)N3CCCCC3)cc21	-0.41	x
O=C(NCCCN1CCN(C2CCCCC2)CC1)C1CCN(c2nnc(-n3cccc3)s2)CC1	1.7	0.79
CCC1Oc2ccc(Cl)cc2N(CC(=O)N2CCCN(c3cc(=O)n(C)c(=O)n3C)CC2)C1=O (stereo not given)	1.1	x
O=C1c2ccccc2-c2onc3c(N4CCOCC4)cc(Nc4cccc(F)c4)c1c23	0.23	0.54
COc1ccc2c(c1)c(=O)oc1cc3oc(C)c(-c4ccccc4)c3cc12	-1.6	-1.6
CC(C)NC(=O)c1sc(=S)n2c1[nH]c(=O)c1ccc(C(=O)NCCCN3CCCC3=O)cc12	8.5*	x
CCCOc1ccc(C2C=C(C(=O)O)Nc3ncnn32)cc1 (stereo not given)	0.28	2.4
CCN(CC)CCCN1C(=O)c2cc3sccc3n2CC1(C)C(=O)NC1CCCCC1 (stereo not given)	0.64	-1.1
C=CCn1c(SCC(=O)O)nc2c1c(=O)n(C)c(=O)n2C	0.29	-1.6
O=C1C2C(c3ccccc3)OC3(C(=O)c4ccccc4C3=O)C2C(=O)N1c1ccc(F)c(Cl)c1 (stereo not given)	1.4	0.7
O=c1cc(CSc2ccc(Cl)cc2)nc2sc(-c3ccco3)nn12	1.6	-2.2
SMILES	TAR Tat displ	CDC25B CDK2 inh
Cc1oc(-c2cccc(Cl)c2)nc1CSc1nnc(C)n2c1cc1sccc12	0.6	x
COc1ccc(-c2nc(SCc3cc(=O)c4cccc(Cl)c4[nH]3)n[nH]2)cc1	6.8*	x
CC1(C)N=C(N)N=C(N)N1c1c(Cl)cccc1Cl	x	7.9*
O=c1cc(-c2ccccc2)oc2cc(O)c(O)c(O)c12	29*	x
COc1ccc(OCCn2nnc3sc4c(c3c2=O)CCCC4)cc1	3.3*	0.44
O=C(O)c1c[nH]c2ccc(S(=O)(=O)N3CCCC3c3ccco3)cc2c1=O (stereo not given)	5.5*	-1.1
Cc1ccc(C2CC(=O)N3CN(c4ccc(CCO)cc4)CSC3=C2C#N)cc1 (stereo not given)	-0.54	7.1*
CN1C2=C(C(=O)CC(C)(C)C2)C(c2cccs2)C2=C1CC(C)(C)CC2=O	x	16*
CCCN[C@H]1CCc2nc(N)sc2C1	11*!	-0.45
CCc1ccc(S(=O)(=O)Nc2cc(-c3c(O)ccc4ccccc34)c(O)c3ccccc23)cc1	x	0.58
Cc1ccc(/C(O)=C2/C(=O)C(=O)N(CC(C)C)C2c2cccnc2)cc1 (stereo not given)	0.06	-0.49
COc1ccc(COC(=O)C2=C(C)NC3=C(C(=O)CCC3)C2c2ccc(OC(C)=O)c(OC)c2)cc1 (stereo not given)	1.3	-1.2
C#CCn1c2ccccc2c2nc3ccccc3nc21	0.07	x
CC(C)c1ccc(-c2c(NCc3ccc(Cl)cc3)c(=O)c2=O)cc1	1.3	x
CCc1cccc(C)c1Nc1c(-c2cccnc2)nc2ncccn12	0.42	-0.34
CC(CCc1ccccc1)N1C(=S)NC2C=C(Cl)C=CC21 (stereo not given)	x	3.6*
Cc1cccc(C2C(C#N)=C3N=C(N)c4ccccc4N3C3=C2C(=O)CCC3)c1 (stereo not given)	1	-1.6
COc1ccc(OC)c(NC(=O)c2cc3c(s2)-c2ccccc2OC3)c1	1.3	-0.21
COc1cccc(Nc2cc(N3CCN(C)CC3)c3noc4c3c2C(=O)c2ccccc2-4)c1	0.5	11*
O=C(Nc1cccc2nsnc12)c1nc(-n2cnnc2)ccc1Br	2.5	x
Cc1ccc(CSc2nc(=O)c3c(n2C)NC(=O)CC3c2ccc(O)c(O)c2)cc1 (stereo not given)	26*	-0.12
